Source: PubChem (several laboratories)
This is a sample that favours compounds with a hit; in the whole collection about 2.2% have one here.
LGR2 inh: inhibitors of bursicon-induced LGR2 CRE-luciferase signal, primary screen, cell-based, HEK293, CRE-luciferase reporter, bursicon stimulation. Drosophila bursicon receptor LGR2 (rickets). bursicon-stimulated, 4 h. inhibition, % at 9.99 µM. 0.35% of 380,000 active;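 active means drop in luminescence signal, shown as inhibition above about 50% in the replicate tests, limit read from the data, passing the limit was not always enough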;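 further: agonist challenge used bursicon conditioned medium at about half maximal strength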
HSP90 refold inh: HSP90 inhibitors, primary screen, cell lysate, luminescence; Rabbit reticulocyte lysate, luciferase refolding luminescence, 3 h; Heat shock protein HSP 90 (rabbit reticulocyte lysate; luciferase refolding); 0.91% of 290,000 active; AID 1789, 2009; inhibition, % at 5.6 µM;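 active means inhibition above the screen-wide mean plus 3 SD, computed separately per campaign, cut at about 16% in these data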;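 further: 0% = DMSO wells and 100% = 60 µM geldanamycin wells; inhibitors lower the luminescence because luciferase stays unfolded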
TROY NFkB inh: inhibitors of TROY-driven NF-kB signaling, primary screen, Q293 LMP1-TROYcd cells, NF-kB luciferase, uHTS; Q293 LMP1-TROYcd NF-kB luciferase reporter, 4 h; inhibition, % at 10 µM; 0.98% of 360,000 active; AID 1347056, 2019;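 active means compounds whose plate-normalised and pattern-corrected inhibition of the luciferase reporter signal at the single screening dose is 50% or more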
TWEAK-Fn14 inh: inhibitors of TWEAK-Fn14 signaling, primary screen, luciferase reporter cells, uHTS. TWEAK-stimulated Fn14 reporter cells, luciferase luminescence, 8 h. inhibition, % at 10 µM. 2% of 360,000 active. AID 1159606, 2016; in the data active means inhibition above about 50%
Active calls of the source: *; u = inconclusive; x = no result given.

SMILES | LGR2 inh | HSP90 refold inh | TROY NFkB inh | TWEAK-Fn14 inh
Cc1cc(C)c(S(=O)(=O)Nc2cc(SCC(=O)O)c(O)c3ccccc23)cc1C | x | -3 | x | x
O=C(C[C@H]1CC[C@H](NS(=O)(=O)c2ccc(F)cc2)[C@@H](CO)O1)NCc1ccc(Cl)c(Cl)c1 | -1 | x | x | x
COc1ccc(Nc2oc(COc3ccc(C)cc3)nc2C#N)cc1 | x | -2 | -3 | 69*
C[C@@H]1CN([C@@H](C)CO)C(=O)c2cc(NC(=O)Nc3cccc4ccccc34)ccc2O[C@@H](C)CCCCO[C@@H]1CN(C)Cc1ccccc1 | 4 | x | x | x
CN1C(=O)c2cc(NC(=O)c3cc(F)cc(F)c3)ccc2OC[C@H]2O[C@@H](CC(=O)O)CC[C@@H]21 | -13 | x | x | x
COc1ccccc1CNc1nc(Nc2cccc(-c3cnco3)c2)c2sccc2n1 | 5 | x | 75* | 98*
c1ccc2c(Nc3nc(N4CCOCC4)c4ccccc4n3)cccc2c1 | 8 | 3 | 19 | 52*
C[C@H]1CN([C@@H](C)CO)C(=O)CCCn2nncc2CO[C@H]1CN(C)CC1CC1 | 10 | x | x | x
CO[C@H]1CN(C)C(=O)c2cc(NC(=O)C3CCOCC3)ccc2OC[C@H](C)N(C(C)=O)C[C@@H]1C | -15 | x | x | x
CC(C)N(c1ccccc1)c1ccc(NC(=O)CCl)cc1 | 33 | 1 | 1 | 62*
COc1ccc(CN(C)C[C@@H]2Oc3ccc(NC(=O)Cn4cnnn4)cc3CC(=O)N([C@H](C)CO)C[C@@H]2C)cc1 | 4 | x | x | x
NC(=O)NC(=O)COC(=O)CCCSc1nc2ccccc2s1 | -5 | 8 | 39 | 61*
COc1cccc(NC(=O)C[C@H]2CC[C@@H]3[C@@H](COc4ccc(NC(C)=O)cc4C(=O)N3C)O2)c1 | -7 | x | x | x
C[C@H](CO)N1C[C@H](C)[C@H](CN(C)C(=O)c2cc(-c3ccccc3)on2)OCc2cn(nn2)CCCC1=O | 10 | x | x | x
C[C@H]1CCCCO[C@H](CN(C)S(=O)(=O)c2ccc(F)cc2)[C@@H](C)CN([C@@H](C)CO)C(=O)c2cc(NS(=O)(=O)c3cccs3)ccc2O1 | 6 | x | x | x
O=C(N[C@H]1CC[C@H](CCNS(=O)(=O)c2ccccc2)O[C@@H]1CO)c1cnccn1 | -9 | x | x | x
O=C(C[C@@H]1C[C@H]2c3cc(NC(=O)CC4CC4)ccc3O[C@H]2[C@H](CO)O1)NCC(F)(F)F | 15 | x | x | x
N=C1C(c2nc(-c3ccc(F)cc3)cs2)=C(O)CN1Cc1ccc(Cl)cc1 | x | 3 | 3 | 106*
O=C1CC(c2ccc(O)c(O)c2)Oc2c1ccc(O)c2O (stereo not drawn) | 32 | x | -3 | 62*
C[C@H]1CN([C@@H](C)CO)C(=O)Cc2cc(NC(=O)CCN3CCOCC3)ccc2O[C@H]1CN(C)S(=O)(=O)c1cn(C)cn1 | 37 | x | x | x
O=[N+]([O-])c1cccc(S(=O)(=O)N2CCN(c3ccccn3)CC2)c1 | 3 | -1 | 9 | 60*
COC(=O)c1ccc(NC(=O)CN2C(=O)c3ccccc3S2(=O)=O)cc1 | 5 | 7 | 17 | 28
COCCNC(=O)C[C@@H]1C[C@@H]2c3cc(NC(=O)CN(C)C)ccc3O[C@@H]2[C@@H](CO)O1 | -8 | x | x | x
CCC(C)c1ccccc1NC(=O)COC(=O)c1ccc2[nH]c3c(c2c1)CCCC3 (stereo not drawn) | 13 | -5 | 56* | 98*
CCOc1ccc(CC(=O)N/N=C/c2cccnc2)cc1 | x | 0 | -22 | 19
SMILES | LGR2 inh | HSP90 refold inh | TROY NFkB inh | TWEAK-Fn14 inh
Cc1ccc2sc(NNC(=O)c3cc(=O)c4ccccc4o3)nc2c1C | -44 | 18* | -5 | -31
CN(C)c1ccc(C2NC(=O)c3ccccc3N2)cc1 (stereo not drawn) | 54* | 15 | 41 | 62*
CC(=O)c1ccc(N=Nc2ccc(N(C)C)cc2)cc1 | x | 5 | 54* | 104*
CCOC(=O)/C(C#N)=C/c1c[nH]c2ccccc12 | -44 | 3 | -65 | -10
C[C@@H]1CN([C@@H](C)CO)C(=O)c2cc(NS(=O)(=O)c3ccccc3)ccc2O[C@H]1CN(C)C | 1 | x | x | x
CN(CC(=O)O)S(=O)(=O)c1cc(Cl)ccc1Cl | -7 | 0 | 57* | 39
Cc1ccc(-c2csc(NC(=O)CSc3nc4ccccc4[nH]3)n2)cc1 | -11 | 3 | 57* | 72*
COc1ccc2c3c([nH]c2c1)[C@@H](CO)N(Cc1nccs1)CC31CCN(C(=O)C2CCC2)CC1 | -8 | x | x | x
CC(C)CC1NC(=O)c2cccnc2-n2c1nc1cc(F)c(F)cc1c2=O (stereo not drawn) | 7 | x | -6 | -28
CC1=C(C(=O)Nc2ccccc2)C(c2ccco2)C(C#N)=C(SCC(=O)OC(C)C)N1 (stereo not drawn) | x | 5 | 14 | 59*
Cc1onc(-c2c(F)cccc2Cl)c1C(=O)Nc1cc(S(=O)(=O)N2CCCCC2)ccc1O | 11 | x | 64* | 64*
CCC(=O)Nc1ccc2c(c1)C(=O)N(C)C[C@@H](OC)[C@H](C)CN(CCc1ccccc1)[C@@H](C)CO2 | 2 | x | x | x
COc1ccc(C(CNC(=O)C(C)c2ccc3cc(OC)ccc3c2)N(C)C)cc1 (stereo not drawn) | 4 | 1 | 8 | 63*
CN1[C@@H]2Cn3c(ccc(-c4ccc(F)cc4)c3=O)[C@H]1[C@@H](C(=O)NC1CCCCC1)[C@@H]2CO | 7 | x | x | x
C[C@H](CO)N1C[C@H](C)[C@H](CN(C)C(=O)[C@H](C)c2ccccc2)OCc2ccccc2-c2c(n(C)c3ccccc23)C1=O | 7 | x | x | x
CC(=O)NCCn1c(C)cc2ccccc21 | 0 | x | 8 | 7
O=S(=O)(Nc1ccc2c(c1)OCO2)c1cccs1 | x | 1 | 0 | -4
CC(=O)Oc1ccc2c(=O)c(-c3nc4ccccc4s3)coc2c1 | 17 | -1 | 53* | 83*
CC(C)c1nc(NCCO)c(C#N)c2c1CCCC2 | x | -1 | 51* | 61*
Cc1cc(C)c(C(=O)Cn2nc(C(=O)O)c3ccccc3c2=O)cc1C | -50 | 6 | 7 | -11
COc1cc(/C=C/c2nc(N)nc(-c3ccccc3O)n2)cc(OC)c1OC | -7 | -4 | 18 | 53*
CCOC(=O)c1ccc2nc(Nc3nc4ccc(F)cc4s3)sc2c1 | 30 | 12 | 87* | 99*
NS(=O)(=O)c1ccc(CCNC(=O)CNC(=O)c2ccccc2Br)cc1 | 0 | -4 | 1 | 51*
CCc1ccc(CNC(=O)c2cc3c(C)nc4ccccc4c3o2)cc1 | 15 | 1 | 45 | 58*
CCOc1cc(CNc2ccc(N3CCCC3)cc2)cc(Cl)c1OC | x | 2 | 32 | 59*
SMILES | LGR2 inh | HSP90 refold inh | TROY NFkB inh | TWEAK-Fn14 inh
COc1cccc(/C=C2/CCC(CN(C)C)C2=O)c1 (stereo not drawn) | x | x | 10 | 86*
Cn1cccc1Cc1nnc(SCC(=O)N2CCc3ccccc32)n1CCc1ccccc1 | 13 | 22* | 2 | 25
CSc1ncccc1C(=O)OCC(=O)c1cc(C)n(CC2CCCO2)c1C (stereo not drawn) | 5 | 4 | 62* | 76*
COc1cccc(S(=O)(=O)N2C[C@@H](O)COC[C@@H]3O[C@@H](CC(=O)NCCCN4CCOCC4)CC[C@H]32)c1 | -5 | x | x | x
Cc1ccc(-n2ncc3c(N4CCN(c5ccccc5)CC4)ncnc32)c(C)c1 | u | 2 | 50* | 87*
C[C@H]1CCCCO[C@H](CN(C)S(=O)(=O)c2ccccc2)[C@@H](C)CN([C@@H](C)CO)C(=O)c2cc(NC(=O)Nc3ccc(C(F)(F)F)cc3)ccc2O1 | 6 | x | x | x
